Results filed as inconclusive are left out. The source made the active and inactive calls. The call rests on the fitted dose curve; in most records, active means well fitted curve in the direction sought with a large enough effect in the repeat runs; inconclusive means weak or mixed curves; inactive means no such curve, though single readings can be large; an effect the other way counts as inactive or inconclusive.
What was measured:
[1] = qHTS RealTime-Glo MT Cell Viability Assay in HEK293 cells - 16 hour (AID 1224872); further: top concentration of the series differs between compounds; nearly all actives have a fitted effect of over 50% in size
In short: (§1)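 Assay medium contained NanoLuc luciferase plus cell-permeant prosubstrate, added with HEK293 cells at 600 cells/well. After 5 h at 37 C/5% CO2 compounds were added; plates stayed at 37 C for 40 h with serial luminescence reads.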

[2] = qHTS RealTime-Glo MT Cell Viability Assay in HepG2 cells - 8 hour (AID 1224873); further: nearly all actives have a fitted effect of over 55% in size
In short: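 HepG2 cells mixed with RealTime-Glo MT reagents (NanoLuc plus cell-permeant prosubstrate) were seeded at 600 cells/well, incubated 5 h at 37 C/5% CO2, then pinned with compounds in DMSO; nonlytic luminescence tracked viability during 40 h treatment.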

[3] = A CellTox Green Cytotoxicity Assay to monitor cytotoxicity in HepG2 cells - 16 hour (AID 1224876); further: nearly all actives have a fitted effect of over 45% in size
In short: (§2)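 First, HepG2 cells (600/well) mixed with reagent were plated; second, after 5 h at 37 C they received compounds via pintool; third, fluorescence was measured at 0 h through 40 h at 8 h intervals.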

[4] = qHTS RealTime-Glo MT Cell Viability Assay in HepG2 cells - 32 hour (AID 1224877); further: nearly all actives have a fitted effect of over 55% in size
In short: (§3)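 qHTS, HepG2, 600 cells/well, RealTime-Glo (NanoLuc + prosubstrate) added with cells; 5 h preincubation; DMSO compound addition; 37 C; luminescence at 0/8/16/24/32/40 h.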

[5] = A CellTox Green Cytotoxicity Assay to monitor cytotoxicity in HepG2 cells - 24 hour (AID 1224878); further: nearly all actives have a fitted effect of over 45% in size
In short: as §2

[6] = A CellTox Green Cytotoxicity Assay to monitor cytotoxicity in HepG2 cells - 40 hour (AID 1224879); further: nearly all actives have a fitted effect of over 40% in size
In short: as §2

[7] = qHTS RealTime-Glo MT Cell Viability Assay in HEK293 cells - 0 hour (AID 1224880); further: top concentration of the series differs between compounds; nearly all actives have a fitted effect of over 45% in size
In short: (§4)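 600 HEK293 cells per well, dispensed already mixed with RealTime-Glo MT reagents. Compound dosing came 5 h later. The same wells were read for luminescence at 0, 8, 16, 24, 32 and 40 h of exposure at 37 C.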

[8] = A CellTox Green Cytotoxicity Assay to monitor cytotoxicity in HEK293 cells - 32 hour (AID 1224881); further: nearly all actives have a fitted effect of over 40% in size
In short: (§5)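 Dead-cell fluorescence measured kinetically: asymmetric cyanine dye, HEK293, 600 cells/well, 5 h settle, 23 nL cpd/DMSO, 37 C, reads 0–40 h every 8 h.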

[9] = A CellTox Green Cytotoxicity Assay to monitor cytotoxicity in HepG2 cells - 0 hour (AID 1224882); further: nearly all actives have a fitted effect of over 35% in size
In short: as §2

[10] = A CellTox Green Cytotoxicity Assay to monitor cytotoxicity in HepG2 cells - 32 hour (AID 1224883); further: nearly all actives have a fitted effect of over 50% in size
In short: as §2

[11] = A CellTox Green Cytotoxicity Assay to monitor cytotoxicity in HEK293 cells - 8 hour (AID 1224884); further: nearly all actives have a fitted effect of over 35% in size
In short: as §5

[12] = qHTS RealTime-Glo MT Cell Viability Assay in HepG2 cells - 16 hour (AID 1224885); further: nearly all actives have a fitted effect of over 50% in size
In short: as §3

[13] = qHTS RealTime-Glo MT Cell Viability Assay in HEK293 cells - 24 hour (AID 1224886); further: top concentration of the series differs between compounds; nearly all actives have a fitted effect of over 50% in size
In short: as §1

[14] = qHTS RealTime-Glo MT Cell Viability Assay in HEK293 cells - 8 hour (AID 1224887)
In short: as §4

[15] = A CellTox Green Cytotoxicity Assay to monitor cytotoxicity in HEK293 cells - 16 hour (AID 1224888); further: nearly all actives have a fitted effect of over 35% in size
In short: as §5

[16] = qHTS RealTime-Glo MT Cell Viability Assay in HepG2 cells - 0 hour (AID 1224889); further: nearly all actives have a fitted effect of over 50% in size
In short: as §3

[17] = A CellTox Green Cytotoxicity Assay to monitor cytotoxicity in HepG2 cells - 8 hour (AID 1224890); further: nearly all actives have a fitted effect of over 45% in size
In short: as §2

[18] = qHTS assay to identify small molecule antagonists of the estrogen receptor alpha (ER-alpha) signaling pathway using the BG1 cell line in the presence of 0.1 nM 17-beta-estradiol - cell viability counter screen (AID 1259241); further: nearly all actives have a fitted effect of over 40% in size
In short: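 VM7Luc4E2 cells (endogenous full-length ER-alpha, 4xERE-luciferase), cultured 5 days in charcoal-stripped serum, exposed to compounds with 0.1 nM 17beta-estradiol (final) for 22 hr at 37C. Viability read in same wells as live-cell protease fluorescence after 30 min.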

[19] = A CellTox Green Cytotoxicity Assay to monitor cytotoxicity in HEK293 cells - 24 hour (AID 1224875)
In short: as §5

Measured: Potency

Nc1ccc(O)c(C(=O)O)c1
not listed: [19]
inactive: all other assays above

OCCc1ccccc1
not listed: [4] | [13]
inactive: all other assays above

Cc1ccc(C)c(OCCCC(C)(C)C(=O)O)c1
not listed: [4]
inactive: all other assays above

O=C1NC(=O)c2ccccc21
not listed: [4] | [13] | [19]
inactive: all other assays above

NC(=O)NC1NC(=O)NC1=O (stereo not drawn)
not listed: [4]
inactive: all other assays above

COc1ccc2[nH]cc(CCNC(C)=O)c2c1
not listed: [4] | [19]
inactive: all other assays above

CCC1(c2ccccc2)C(=O)NCNC1=O
not listed: [4] | [19]
inactive: all other assays above

CC(=O)Nc1nnc(S(N)(=O)=O)s1
not listed: [13] | [19]
inactive: all other assays above

O=C(O)C(=O)O
not listed: [4]
inactive: all other assays above

NC(=O)c1ccccc1O
not listed: [13] | [19]
inactive: all other assays above

Cc1cn([C@H]2C[C@H](N=[N+]=[N-])[C@@H](CO)O2)c(=O)[nH]c1=O
not listed: [19]
inactive: all other assays above

CC(C)[C@@H]1CC[C@@H](C)C[C@H]1O
not listed: [4] | [13]
inactive: all other assays above

C/C=C/c1ccc(OC)cc1
not listed: [19]
inactive: all other assays above

O=C(c1ccccc1)C(O)c1ccccc1 (stereo not drawn)
not listed: [4] | [13] | [19]
inactive: all other assays above

Oc1ccc(/C=C/c2cc(O)cc(O)c2)cc1
not listed: [6] | [10] | [13]
inactive: all other assays above

O=c1ccc2ccccc2o1
not listed: [13] | [19]
inactive: all other assays above

CC(=O)NS(=O)(=O)c1ccc(N)cc1
not listed: [13] | [19]
inactive: all other assays above

O=C(C1CCCCC1)N1CC(=O)N2CCc3ccccc3C2C1 (stereo not drawn)
not listed: [4]
inactive: all other assays above

Cn1cc[nH]c1=S
not listed: [4]
inactive: all other assays above

NC(N)=O
not listed: [13] | [19]
inactive: all other assays above

CCCC(CCC)C(=O)O
not listed: [4] | [13] | [19]
inactive: all other assays above

CCCNC(=O)NS(=O)(=O)c1ccc(Cl)cc1
not listed: [13] | [19]
inactive: all other assays above
